# Only some compounds are listed: those with a hit (about 3.2% of all), similar ones and a draw of the others.
# dFosB activator: enhances mouse delta FosB homodimer DNA binding. P13346. activation, % at 25 µM. purified delta FosB, TAMRA-CDK5 oligo fluorescence polarization; percent of positive-control signal above neutral wells. hit rate 0.99% among 340,000;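 active = mean activation above about 17%, with every replicate also reaching it, limit read from the data, passing the limit was not always enough; inconclusive = only one of the two conditions met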
# esBAF inh: blocks esBAF chromatin remodeling in mouse ES cells | Bmi1-luciferase knock-in reporter, 24 h; 100% = twice the neutral-well signal | reporter increase, % at 12.5 µM | hit rate 2% among 350,000 | AID 602393; in the data active = activation above about 40%; inconclusive = no clear call, values can overlap the other calls;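 also: 0% = median of the plate's neutral control wells and 100% = double that signal; a rise in the Bmi1 reporter signal indicates esBAF inhibition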
# CDK5 p35 inh: CDK5/p35 (human) kinase inhibition; inhibition, % at 10 µM; Q00535+Q15078; Recombinant CDK5/p35, ADP-Glo luminescence, 60 min; AID 488839; hit rate 0.01% among 330,000;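 active = highest replicate inhibition of at least 50% and at least 75% of replicates reaching 50%; inconclusive = only one of the two criteria met; inactive = both criteria failed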;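 also: plate controls were DMSO neutral control for no effect and GW8510 at 10 µM for full effect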
# Target sequence (Q00535 whole entry, looked up): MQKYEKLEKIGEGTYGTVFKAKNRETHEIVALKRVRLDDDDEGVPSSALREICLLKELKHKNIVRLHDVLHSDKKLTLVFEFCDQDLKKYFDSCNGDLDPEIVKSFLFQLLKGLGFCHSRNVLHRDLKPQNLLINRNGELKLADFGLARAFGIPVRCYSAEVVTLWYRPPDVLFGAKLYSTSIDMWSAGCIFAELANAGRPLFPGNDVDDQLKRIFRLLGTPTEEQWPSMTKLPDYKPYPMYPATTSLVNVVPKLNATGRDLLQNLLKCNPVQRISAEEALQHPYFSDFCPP
# Target sequence (Q15078 whole entry, looked up): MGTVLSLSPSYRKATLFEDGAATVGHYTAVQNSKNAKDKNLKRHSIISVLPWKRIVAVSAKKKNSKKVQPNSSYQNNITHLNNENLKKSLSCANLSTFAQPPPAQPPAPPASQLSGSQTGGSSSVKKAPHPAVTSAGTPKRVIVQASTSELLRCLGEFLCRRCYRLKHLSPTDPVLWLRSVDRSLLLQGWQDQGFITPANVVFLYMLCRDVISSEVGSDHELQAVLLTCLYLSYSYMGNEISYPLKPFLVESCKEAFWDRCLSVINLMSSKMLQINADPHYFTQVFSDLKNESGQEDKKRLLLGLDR
# Rtt109 Vps75: inhibitors of Candida albicans Rtt109/Vps75 histone acetyltransferase. Q5AAJ8. purified Rtt109/Vps75, ThioGlo CoA-SH fluorescence, 4 h. inhibition, % at 34.9 µM. hit rate 0.16% among 330,000. AID 540336;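 active = inhibition of at least 50% in every replicate; inconclusive = best replicate reaches 50% inhibition but some replicates fall short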
# DYRK1A inh: inhibitors of rat Dyrk1A kinase | Q63470 | ADP-Glo luminescence, NFATc1 peptide | inhibition, % at 12.5 µM | hit rate 0.43% among 310,000; in the data active = inhibition above about 50%;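 also: plate controls were vehicle with enzyme for no effect and no enzyme for full effect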
# SMARCA2 activ: increases SMARCA2 function in MMTV reporter cells; hit rate 1% among 370,000; MG213 cells, MMTV-luciferase reporter, dexamethasone, overnight; activation, % at 9.1 µM; AID 652017; in the data active = activation above about 7.8%;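 also: 0% = vehicle wells and 100% = reference activator wells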
# Numbers without * were called inactive; ? = inconclusive; . = not tested or not shown.
SMILES,dFosB activator,esBAF inh,CDK5 p35 inh,Rtt109 Vps75,DYRK1A inh,SMARCA2 activ
O=C(N/N=C/c1cc(Cl)ccc1O)c1ccc(Br)cc1,4,.,1,-1,5,-5
COCC(=O)Nc1ccc2c(c1)[C@H]1C[C@@H](CC(=O)N3CCCCC3)O[C@H](CO)[C@H]1O2,.,-2,.,.,.,.
Cc1c(O)ccc(/C(Cc2ccc3ccccc3n2)=N\O)c1O,-6,45*,-1,12,6,-2
O=C(C[C@H]1CC[C@@H]2[C@H](COC[C@H](O)CN2CC2CCCCC2)O1)NCc1ccc(Cl)cc1,.,6,.,.,.,.
Cc1ccccc1C(=O)Nc1cccc(-c2ccc(N3CCOCC3)nn2)c1,-8,60*,1,-26,-2,2
CCOc1cccc(/C=N/N=C/c2cccc(OCC)c2O)c1O,0,17,-1,8,9,-1
O=C(Nc1ccc(Nc2ccccc2)cc1)c1ccccc1F,-6,52*,0,1,.,5
C[C@H]1CN([C@@H](C)CO)S(=O)(=O)c2ccc(C#CCN(C)C)cc2O[C@@H]1CN(C)Cc1cccnc1,.,-2,.,.,.,.
COCC#Cc1cnc2c(c1)C(=O)N([C@@H](C)CO)C[C@H](C)[C@H](CN(C)S(=O)(=O)c1ccccc1)O2,.,2,.,.,.,.
Cc1noc(C)c1S(=O)(=O)Nc1ccc2c(c1)CC(=O)N([C@@H](C)CO)C[C@@H](C)[C@@H](CN(C)S(=O)(=O)c1cn(C)cn1)O2,.,0,.,.,.,.
C=C(C)c1sc(-c2ccc(Cl)cc2)nc1C,-4,49*,-5,1,10,3
CN1/C(=C\C(=O)CSc2cccc[n+]2[O-])C(C)(C)c2ccccc21,8,.,2,-18,.,-2
CNC[C@@H]1OCCCC[C@H](C)Oc2ccc(NS(=O)(=O)c3ccc(C)cc3)cc2C(=O)N([C@H](C)CO)C[C@H]1C,.,55*,.,.,.,.
Cc1ccc(-c2nnc(-c3cccnc3)o2)cc1,-10,20,0,-11,6,2
COc1ccc(C(C)(O)c2nc(-c3ccc(F)cc3OC)cs2)cc1 (stereo unspecified),.,-5,.,.,.,-3
Cc1ccc(S(=O)(=O)Nc2ccc3c(c2)C(=O)N([C@H](C)CO)C[C@@H](C)[C@@H](CN(C)S(=O)(=O)c2c(C)noc2C)OCCCC[C@H](C)O3)cc1,.,3,.,.,.,.
CCC(=O)c1ccc(OCc2ccc(C#N)cc2)cc1,2,.,-6,2,-1,3
N#Cc1cc2c(nc1SCc1ccccc1)CCC2,2,.,-1,7,3,-2
COc1ccc2c(c1)CC/C(=C\c1ccc(OC)c(Cn3nc(C)cc3C)c1)C2=O,-9,16,-1,-2,-11,-4
COc1ccccc1Nc1nc(-c2cccnc2)cs1,-10,44*,0,1,2,0
CCCN1C(=O)c2ccc(C(=O)Nc3nccs3)cc2C1=O,0,43*,0,-7,-6,2
Cc1noc(C)c1NC(=O)N[C@H]1CC[C@@H](CC(=O)N2CCCCC2)O[C@@H]1CO,.,-3,.,.,.,.
CO[C@@H](CN(C)Cc1cc(F)ccc1F)[C@@H](C)CN(C(=O)Nc1ccc(F)cc1)[C@@H](C)CO,.,0,.,.,.,.
CCCOC(=O)c1ccc(NC(=O)C2CCCO2)cc1 (stereo unspecified),0,50*,1,1,0,2
CCCOc1c(Br)cc(C2C3=C(CCCC3=O)N(CC)C3=C2C(=O)CCC3)cc1OC,-8,44*,-1,-13,-6,0
SMILES,dFosB activator,esBAF inh,CDK5 p35 inh,Rtt109 Vps75,DYRK1A inh,SMARCA2 activ
Cc1ccccc1OCC(=O)Nc1ccc2c(c1)OCCO2,1,.,-3,5,.,2
O=C(NCCCCCCNC(=O)c1ccccc1O)c1ccccc1O,-6,6,-1,6,10,-1
C[C@@H]1CN([C@@H](C)CO)C(=O)Cc2cc(NC(=O)Nc3cccc4ccccc34)ccc2O[C@H]1CN(C)C(=O)Nc1ccc2c(c1)OCO2,.,-4,.,.,.,.
Fc1ccccc1NC(=S)N/N=C/c1ccccc1Br,-8,60*,2,2,0,5
C=CCSc1n[nH]c(-c2ccccc2)n1,4,53*,0,-2,18,2
COc1ccc(NC(=O)NCCN2C(=O)C3C4C=CC(C4)C3C2=O)cc1 (stereo unspecified),2,58*,2,-14,4,1
O=C(C[C@@H]1CC[C@H](NC(=O)Nc2ccc(C(F)(F)F)cc2)[C@H](CO)O1)NCc1ccccn1,.,1,.,.,.,.
Cc1ccc(NC(=O)c2ccc(OC(=O)c3ccco3)cc2)cc1,10,54*,0,11,2,0
CCN(CC)CCOC(=O)c1ccc(N/C=C(/C#N)c2nc(-c3cccc(OC)c3)cs2)cc1,.,.,.,.,.,-1
Cn1c(CSc2ccccc2)c(C#N)c2ccccc21,-6,63*,-2,-16,10,2
O=C(N/N=C/c1cn(-c2ccccc2)nc1-c1ccc2c(c1)OCCO2)c1ccncc1,?,53*,-1,0,0,2
OC(c1cccc(F)c1)c1ncc(-c2ccc3ccccc3c2)[nH]1 (stereo unspecified),.,74*,.,.,.,2
Cc1ccc(Nc2nc3ccccc3s2)cc1,2,.,1,-5,3,6
CN(C)c1ccc2c(c1)[C@@H]1C[C@H](CC(=O)NCc3ccc(Cl)cc3)O[C@H](CO)[C@@H]1O2,.,2,.,.,.,.
CC1CC1C(=O)OCc1cc(=O)n2cc(Br)ccc2n1 (stereo unspecified),-7,47*,-2,-3,-8,3
CC1CCCCN1C(=O)COC(=O)c1cc(Cl)c2c(c1)OCO2 (stereo unspecified),3,55*,0,1,.,2
CC(C)NC(=O)Nc1ccc2c(c1)C(=O)N([C@@H](C)CO)C[C@H](C)[C@H](CN(C)C(=O)NC1CCCCC1)O2,.,-1,.,.,.,.
Cc1c(N2C(=O)/C(=C/C3CC=CCC3)SC2=S)c(=O)n(-c2ccccc2)n1C (stereo unspecified),.,.,.,.,.,-2
N/C(=N\OC(=O)c1cccnc1)c1ccccc1Cl,-4,74*,1,-11,-1,3
O=C1CCCN1CCC(=O)N1CCCC(CO)(Cc2ccccc2)C1 (stereo unspecified),-7,63*,-1,3,1,5
C[C@H](O)C#Cc1cnc2c(c1)C(=O)N([C@@H](C)CO)C[C@@H](C)[C@H](CN(C)C(=O)CC1CC1)O2,.,5,.,.,.,.
CCOc1ccc(CCNC(=O)COC(=O)c2cccc(S(=O)(=O)N(C)C)c2)cc1OCC,-5,-1,-1,7,.,1
CC(C)[C@H](NC(=O)C1CCN(S(=O)(=O)c2ccccc2)CC1)C(=O)NCc1ccco1,-7,3,-2,-2,-3,0
CCSc1nnc2c(n1)OC(C)(C)Nc1ccccc1-2,-1,48*,-3,-1,-2,3
CC(=O)Nc1cccc(Oc2ccc(-c3noc(C)n3)cc2)c1,-9,72*,-5,3,-6,3
O=C(Nc1ccc(O)cc1)c1cc2ccccc2c(=O)s1,-7,49*,3,-5,-2,3

# Bioassay records (PubChem BioAssay)
